We go through 14 compounds from PubChem BioAssay (EPA / NIEHS).

Structures are written as SMILES. Where “and” joins values, the source holds several entries; their conditions need not be identical. Identical values can stand only once. More than one record can exist for a structure, and the calls need not agree. Calls of active or inactive are those of the source. The calls were made as follows: active = hit-call score of the fitted dose curve at least 0.9, where 1 is the maximum; inactive = score below 0.9.

Assay [1] addresses Nuclear respiratory factor 1 (Homo sapiens) (UniProt Q16656). Nature of the assay: ATG_NRF1_CIS: Attagene CIS-FACTORIAL HepG2 Assay for human Nuclear Respiratory Factor 1 (NRF1) Orphan Gene (AID 2282987). To be noted: HepG2 NRF1 cis-element reporter, Attagene multiplex; actives raise or lower the signal. An outline of the steps:
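Reporter mRNA induction or loss in HepG2 cells after 24 h dosing; cis-regulated reporter constructs report endogenous transcription-factor activity. Quantified by RT-PCR/capillary electrophoresis fluorescence, DMSO-referenced.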

Assay [2] can be described thus: ATG_NFI_CIS: Attagene CIS-FACTORIAL HepG2 Assay for human Nuclear Factor I (NFI) (AID 2282989). Particulars: HepG2 cis-regulatory reporter, NFI response element transcription; actives raise or lower the signal. An outline of the steps: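 Cells: human liver HepG2, transiently transfected with promoter-regulated reporter transcription units. Exposure 24 h. Detection: fluorescent RT-PCR products separated by capillary electrophoresis, normalised to DMSO negative control.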

The target of assay [3] is Myc proto-oncogene protein (Homo sapiens) (UniProt P01106). Nature of the assay: ATG_Myc_CIS: Attagene CIS-FACTORIAL HepG2 Assay for human Myelocytomatosis (Myc) Proto-Oncogene Transcription Factor (AID 2282990). Particulars: HepG2, Attagene cis-reporter transcription factor activity; actives raise or lower the signal. An outline of the steps:
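Transiently transfected HepG2 cells bearing cis-promoter reporter units for endogenous transcription factors; 24 h exposure. Reporter mRNA measured by RT-PCR, 6-FAM primer extension, HpaI cut and capillary electrophoresis; bidirectional fit relative to DMSO.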

Assay [4] can be described thus: ATG_NF_kB_CIS: Attagene CIS-FACTORIAL HepG2 Assay for human Nuclear Factor Kappa B (NF-kB) (AID 2282991). To be noted: HepG2 Attagene cis-factorial NF-kB reporter mRNA; actives raise or lower the signal. A digest of the protocol: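 DMSO served as negative control and baseline for bidirectional curve fitting. Transiently transfected HepG2 cells were dosed for 24 h, then reporter transcripts were measured by RT-PCR with capillary electrophoresis detection.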

Assay [5] is described as follows: ATG_Oct_MLP_CIS: Attagene CIS-FACTORIAL HepG2 Assay for human Octamer-Binding Transcription Factor (Oct) (AID 2282993). Particulars: HepG2 Attagene cis-factorial Oct reporter, mRNA; actives raise or lower the signal. An outline of the steps: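 HepG2, transient MRTU transfection, cis promoter elements; 24 h dosing; RT-PCR/CE fluorescence read-out of reporter mRNA; fit both directions vs DMSO.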

The nature of assay [6]: BSK_3C_TissueFactor: BioMAP Diversity Plus: 3C Assay for Tissue Factor Biomarker Activity (AID 2282997). To be noted: BioMAP 3C HUVEC, tissue factor biomarker readout; actives raise or lower the signal. An outline of the steps:
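Values derive from bidirectional curve fitting against DMSO of Tissue Factor ELISA signals, taken 24 h after dosing primary human umbilical vein endothelial cells.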

A short description of assay [7]: BSK_3C_uPAR: BioMAP Diversity Plus: 3C Assay for Urokinase-type plasminogen activator receptor (uPAR) Biomarker Activity (AID 2282998). To be noted: BioMAP 3C HUVEC, uPAR biomarker ELISA; actives raise or lower the signal. A digest of the protocol: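 A multiplexed primary-cell system built on human umbilical vein endothelium was used, with chemical present for 24 h before reading. Cell-surface uPAR was detected by ELISA; signal change in either direction counted against DMSO.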

Assay [8] can be described thus: BSK_3C_VCAM1: BioMAP Diversity Plus: 3C Assay for Vascular cell adhesion molecule 1 (VCAM1) Biomarker Activity (AID 2282999). Particulars: BioMAP 3C HUVEC, VCAM1 ELISA, cytokine-stimulated; actives raise or lower the signal. A digest of the protocol:
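Human umbilical vein endothelial cells (3C system), biomarker read by ELISA 24 h after dosing; bidirectional fit against DMSO baseline. Cytotoxicity tracked by SRB total-protein staining in parallel cultures at biomarker time.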
On the technique in general: ELISA stands for enzyme-linked immunosorbent assay.

Assay [9] addresses Cellular tumor antigen p53 (Homo sapiens) (UniProt P04637). Kind of assay: ATG_p53_CIS: Attagene CIS-FACTORIAL HepG2 Assay for human p53 Transcription Factor (AID 2282994). Particulars: HepG2 p53 cis-element reporter, Attagene mRNA; actives raise or lower the signal. An outline of the steps:
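Multiplexed reporter mRNA assay in human HepG2 liver cells; cis-regulated units report endogenous factor activity. Values come from bidirectional curve fitting against DMSO negative control after 24 h treatment.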

The nature of assay [10]: ATG_NRF2_ARE_CIS: Attagene CIS-FACTORIAL HepG2 Assay for human Nuclear Factor Erythroid 2 Related Factor 2 (NFR2) response to Antioxidant Response Elements (ARE) (AID 2282992).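 As to AC50: reporter mRNA level measured by RT-PCR and capillary electrophoresis fluorescence.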 To be noted: HepG2 Attagene ARE/NRF2 reporter, transcription factor activity; actives raise or lower the signal. An outline of the steps: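 Multiplexed reporter mRNA profiling in HepG2 after a 24 h chemical exposure. Curves fitted in both directions relative to DMSO negative control.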

Sequence of Myc proto-oncogene protein (Homo sapiens) (P01106 whole entry, looked up): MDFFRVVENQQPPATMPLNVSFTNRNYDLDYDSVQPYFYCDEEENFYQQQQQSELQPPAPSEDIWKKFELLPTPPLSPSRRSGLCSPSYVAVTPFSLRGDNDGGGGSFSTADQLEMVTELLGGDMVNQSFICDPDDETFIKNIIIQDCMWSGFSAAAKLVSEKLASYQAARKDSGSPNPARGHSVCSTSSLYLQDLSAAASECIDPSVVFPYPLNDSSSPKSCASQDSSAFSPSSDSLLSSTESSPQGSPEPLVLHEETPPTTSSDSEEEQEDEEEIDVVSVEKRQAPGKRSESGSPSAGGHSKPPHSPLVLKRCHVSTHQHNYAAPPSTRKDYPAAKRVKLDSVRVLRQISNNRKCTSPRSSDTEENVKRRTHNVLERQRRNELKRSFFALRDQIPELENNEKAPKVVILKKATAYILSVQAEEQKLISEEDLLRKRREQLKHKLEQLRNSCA
Sequence of Nuclear respiratory factor 1 (Homo sapiens) (Q16656 whole entry, looked up): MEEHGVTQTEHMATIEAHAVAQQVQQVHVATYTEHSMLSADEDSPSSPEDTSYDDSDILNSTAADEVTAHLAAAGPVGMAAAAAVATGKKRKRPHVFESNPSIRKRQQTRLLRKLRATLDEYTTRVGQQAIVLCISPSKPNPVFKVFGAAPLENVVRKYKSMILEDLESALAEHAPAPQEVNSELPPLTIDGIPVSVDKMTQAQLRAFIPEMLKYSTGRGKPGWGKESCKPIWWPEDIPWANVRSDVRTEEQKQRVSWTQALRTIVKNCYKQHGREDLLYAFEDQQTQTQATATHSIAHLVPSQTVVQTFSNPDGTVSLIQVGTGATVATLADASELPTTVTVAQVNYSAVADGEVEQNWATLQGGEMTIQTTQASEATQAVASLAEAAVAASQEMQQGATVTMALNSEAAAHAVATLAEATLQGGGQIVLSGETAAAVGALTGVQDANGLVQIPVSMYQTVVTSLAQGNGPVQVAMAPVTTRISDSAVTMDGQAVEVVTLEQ
Sequence of Cellular tumor antigen p53 (Homo sapiens) (P04637 whole entry, looked up): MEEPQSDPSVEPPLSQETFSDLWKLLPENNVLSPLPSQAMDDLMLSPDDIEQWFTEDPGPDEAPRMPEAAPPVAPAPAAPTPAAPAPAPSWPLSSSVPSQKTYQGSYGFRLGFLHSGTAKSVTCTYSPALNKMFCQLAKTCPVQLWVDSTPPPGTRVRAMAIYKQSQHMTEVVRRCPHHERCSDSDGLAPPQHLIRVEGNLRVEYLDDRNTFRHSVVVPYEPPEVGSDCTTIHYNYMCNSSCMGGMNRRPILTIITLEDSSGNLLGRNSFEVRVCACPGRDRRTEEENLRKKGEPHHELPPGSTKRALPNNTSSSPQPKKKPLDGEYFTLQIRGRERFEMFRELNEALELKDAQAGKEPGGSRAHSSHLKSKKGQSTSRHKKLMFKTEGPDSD

In the case of `Cc1ccccc1CO[C@@H]1C[C@@]2(C(C)C)CC[C@]1(C)O2`, the compound was called inactive in [1], in assay [2], in [3], in assay [4], in assay [5] and in assay [6]. Moreover, the outcome in [7] and in [8] was inactive.

For orientation: AC50 means the concentration at which the activity in the assay is half-maximal. With `ClC1=C(Cl)[C@]2(Cl)[C@@H]3[C@@H](Cl)[C@H]4O[C@H]4[C@@H]3C1(Cl)C2(Cl)Cl`, the concentration at half-maximal activity (AC50) in [1] was 150 µM (active); in assay [2] it was 65.1 µM (active); in [5] it was 60 µM (active); in [9], 100 µM (active). In addition, the result in assay [3], in assay [4], in assay [6], in assay [7] and in assay [8] was inactive.

`O=C(O)C(F)(F)C(F)(F)C(F)(F)C(F)(F)C(F)(F)C(F)(F)C(F)(F)C(F)(F)C(F)(F)F`: the result in assay [1], in assay [2], in assay [3], in assay [4], in assay [5] and in assay [9] was inactive. Also, the outcome in assay [6], in [7] and in assay [8] was inactive. The AC50 in assay [10] is 59.6 µM (active) and 12.3 µM (active) and 24.7 µM (active); in assay [5], 45.5 µM (active) and 50 µM (active); in assay [9] it was 46.9 µM (active) and 69.4 µM (active); in assay [6], 51.8 µM (active) and 50.7 µM (active); in assay [7], 46.2 µM (active) and 51.4 µM (active); in [8], 56.8 µM (active) and 53.1 µM (active).

As to `O=S(=O)(O)C(F)(F)C(F)(F)C(F)(F)C(F)(F)F`, the compound was called inactive in assay [1], in assay [2], in assay [3], in assay [4], in assay [10] and in assay [5]. Also, the result in assay [9], in assay [6], in [7] and in [8] was inactive.

Take `CCC(C)(c1ccc(O)cc1)c1ccc(O)cc1`: the result in [1], in assay [2], in [3], in assay [5], in [9] and in [6] was inactive. In addition, the outcome in assay [8] was inactive. Moreover, the AC50 in assay [2] is 53 µM (active); in assay [5], 53 µM (active) and 45.7 µM (active) and 9.52 µM (active); in [9] it was 53.6 µM (active) and 33.4 µM (active) and 45.8 µM (active); in assay [7] it was 32.8 µM (active).

Turning to `Oc1c(Cl)c(Cl)c(Cl)c(Cl)c1Cl`, the AC50 in assay [1] was 12.5 µM (active) and 25.7 µM (active); in assay [2] it was 27.4 µM (active) and 51 µM (active); in assay [3], 50 µM (active) and 91.9 µM (active); in [10] it was 13.7 µM (active) and 12.5 µM (active) and 2.62 µM (active); in assay [5], 31.1 µM (active) and 11.4 µM (active) and 73.1 µM (active); in assay [9], 51 µM (active). The concentration at half-maximal activity (AC50) is 26.9 µM (active) in [6]; 13.5 µM (active) and 10.7 µM (active) in assay [7]; 10.2 µM (active) and 32.3 µM (active) in [8]. For the same compound, the outcome in [1], in [2], in assay [3], in assay [9] and in [6] was inactive.

Regarding `CO/C=C(/C(=O)OC)c1ccccc1COc1cccc(C(F)(F)F)n1`, the call in assay [1], in assay [2], in assay [3], in assay [4] and in assay [9] was inactive. Further, the AC50 in [5] was 11.5 µM (active); in assay [6] it was 10.4 µM (active); in assay [7], 36.9 µM (active); in assay [8], 20 µM (active).

For `NS(=O)(=O)C(F)(F)C(F)(F)C(F)(F)C(F)(F)C(F)(F)C(F)(F)C(F)(F)C(F)(F)F`, the outcome in [1], in [3], in assay [5] and in [9] was inactive. The AC50 in assay [2] was 44.3 µM (active) and 37.1 µM (active) and 50 µM (active); in assay [3], 27.6 µM (active); in assay [5], 50 µM (active); in assay [9], 112 µM (active); in assay [6] it was 30.2 µM (active) and 49.5 µM (active) and 52.9 µM (active); in [7] it was 29.9 µM (active) and 42.3 µM (active) and 44.1 µM (active). Besides, in [8], the concentration at half-maximal activity (AC50) was 35.2 µM (active) and 55 µM (active) and 55.3 µM (active).

Take `CC(C)(O)C(=O)Nc1ccc([N+](=O)[O-])c(C(F)(F)F)c1`: the outcome in [1], in assay [2], in [3], in [10], in assay [5] and in assay [9] was inactive. The result in [6], in assay [7] and in assay [8] was inactive. Besides, the half-maximal activity concentration (AC50) is 45.1 µM (active) and 15.9 µM (active) and 54.5 µM (active) in [10]; 38.9 µM (active) in assay [5].

For `Cc1cc(O)ccc1Cl`, the compound was called inactive in assay [1], in assay [2], in assay [3], in assay [10], in assay [5] and in assay [9]. The result in assay [6], in [7] and in assay [8] was inactive.

On to `CC1=C2C[C@H]3[C@@H](CC=C4C[C@@H](O)CC[C@@]43C)[C@@H]2CC[C@]12O[C@@H]1C[C@H](C)CN[C@H]1[C@H]2C`, for which the compound was called inactive in assay [1], in [2], in assay [3], in assay [10], in assay [5] and in [9]. Besides, the result in assay [6], in assay [7] and in [8] was inactive.

For `CC(c1ccc(O)cc1)(c1ccc(O)cc1)c1ccc(O)cc1`, the half-maximal activity concentration (AC50) is 20.2 µM (active) in assay [1]; 19.6 µM (active) in assay [10]; 11.1 µM (active) in assay [5]; 11.1 µM (active) in assay [9]; 32.6 µM (active) in assay [7]; 29.8 µM (active) in assay [8]. Moreover, the outcome in [2], in assay [3] and in assay [6] was inactive.

On to `C=CC(=O)NCNC(=O)C=C`, for which the result in assay [1], in [2], in assay [3], in [5], in assay [9] and in [6] was inactive. Besides, the outcome in assay [7] and in [8] was inactive. Moreover, the AC50 in [4] is 100 µM (active).

Take `O=C(O)C(F)(F)C(F)(F)C(F)(F)C(F)(F)C(F)(F)C(F)(F)C(F)(F)C(F)(F)F`: the compound was classed as inactive in [1], in assay [2], in assay [3], in assay [5], in [9] and in assay [6]. Also, the result in assay [7] and in assay [8] was inactive. Also, the AC50 is 50.9 µM (active) and 35.5 µM (active) and 13 µM (active) in [10]; 50 µM (active) in assay [5]; 217 µM (active) in [9]; 30 µM (active) and 46 µM (active) in assay [6]; 25 µM (active) and 51.6 µM (active) in assay [7]; 49.5 µM (active) and 30 µM (active) in assay [8].
